An excerpt weighted towards active compounds, which were near 11% of everything screened.
3T3 cytotox: cytotoxic compounds in NIH 3T3 cells; Potency, µM (series often up to 96.7 µM), for inactives: at the highest dose activity change, negative = cytotoxicity, actives largely listed as inhibitors; 94,000 compounds, 4.3% hits; NIH 3T3 viability, CellTiter-Glo ATP luminescence, 48-72 h; AID 1345082; further: nearly all actives have a fitted effect of over 55% in size
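Mouse fibroblast NIH 3T3 cells, 400 per well, received compound via pintool and were incubated for 48 or 72 hr prior to CellTiter-Glo ATP luminescence measurement.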
NPR1 antag: human Npr1 receptor antagonism. P16066. HEK293 hNpr1 GloSensor cGMP, ANP-stimulated luminescence. Potency, µM (doses to about 46.3 µM), for inactives: at the highest dose activity change, negative = inhibition, usual class: inhibitors. 76,000 compounds, 1.6% hits. AID 1347048; calls by dose curve; further: nearly all actives have a fitted effect of over 60% in size
Target sequence (P16066 whole entry, looked up): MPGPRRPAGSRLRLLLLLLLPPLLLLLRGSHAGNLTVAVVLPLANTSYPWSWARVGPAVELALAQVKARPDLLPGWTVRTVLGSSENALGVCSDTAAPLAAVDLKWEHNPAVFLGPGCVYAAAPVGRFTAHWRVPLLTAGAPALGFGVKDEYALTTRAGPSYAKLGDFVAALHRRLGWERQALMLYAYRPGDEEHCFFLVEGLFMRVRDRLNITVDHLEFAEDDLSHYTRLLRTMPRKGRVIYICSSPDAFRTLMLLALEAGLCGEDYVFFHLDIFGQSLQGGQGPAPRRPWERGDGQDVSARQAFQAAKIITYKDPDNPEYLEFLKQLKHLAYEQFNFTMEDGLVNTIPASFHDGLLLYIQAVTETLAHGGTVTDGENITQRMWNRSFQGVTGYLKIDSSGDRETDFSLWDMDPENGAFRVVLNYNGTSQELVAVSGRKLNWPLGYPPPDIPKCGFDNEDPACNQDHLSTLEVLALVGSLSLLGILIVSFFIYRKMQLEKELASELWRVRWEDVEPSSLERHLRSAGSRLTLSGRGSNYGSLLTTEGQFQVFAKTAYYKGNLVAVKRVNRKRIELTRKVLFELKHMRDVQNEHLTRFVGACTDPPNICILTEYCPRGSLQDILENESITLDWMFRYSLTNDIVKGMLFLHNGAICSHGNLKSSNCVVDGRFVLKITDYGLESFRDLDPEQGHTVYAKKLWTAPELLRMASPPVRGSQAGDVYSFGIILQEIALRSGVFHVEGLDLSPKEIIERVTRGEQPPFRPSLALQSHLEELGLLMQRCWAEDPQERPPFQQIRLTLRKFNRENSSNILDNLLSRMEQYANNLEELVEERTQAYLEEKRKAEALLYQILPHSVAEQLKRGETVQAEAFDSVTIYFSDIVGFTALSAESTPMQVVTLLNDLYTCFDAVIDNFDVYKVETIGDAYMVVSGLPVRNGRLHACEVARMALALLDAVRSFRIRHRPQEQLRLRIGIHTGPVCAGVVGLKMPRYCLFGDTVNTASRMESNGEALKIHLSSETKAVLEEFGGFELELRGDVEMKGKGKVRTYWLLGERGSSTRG
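HEK293 cells stably expressing human Npr1 and cGMP GloSensor pGS-40F, loaded 2 h with 2% GloSensor reagent, given compound 30 min at room temperature. Luminescence read before and 20 min after 0.1 nM hNppA.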
Luciferase inh: blocks purified firefly luciferase enzyme activity; P08659; purified P. pyralis luciferase, luminescence, biochemical; Potency, µM (highest dose often 115 µM), hits mostly inhibitors; 76,000 compounds, 2.5% hits; AID 1347043; further: nearly all actives have a fitted effect of over 65% in size
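Purified 10nM P. pyralis luciferase with 10uM D-luciferin and 10uM ATP in 50mM Tris acetate pH 7.5, 10mM Mg acetate, 0.01% Tween-20, 0.05% BSA. qHTS titration; luminescence read by CCD imager.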
HEK293 tox: HEK 293 cell cytotoxicity. 94,000 compounds, 6.6% hits. HEK 293 viability, ATP luminescence (CellTiter-Glo), 48-72 h. Potency, µM (highest dose often 115 µM), for inactives: at the top dose activity change, negative = cytotoxicity, usual class: inhibitors; further: nearly all actives have a fitted effect of over 60% in size
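Read-out: CellTiter-Glo ATP luminescence. Cells: HEK 293, 250 cells/well. Exposure: 48 or 72 hr, 37 degree Celsius.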
The depositor's hits bear a star; i = inactive; ? = inconclusive; / = not tested or not shown; [ ] = remark or other dose. Unless noted, the call rests on the fitted dose curve; in most records, active means well fitted curve in the direction sought with a large enough effect; inconclusive means small, poorly fitted or top-dose-only effect, or another doubt; inactive means no such curve, though single readings can be large; an effect the other way counts as inactive or inconclusive. On the % scale 0 is the no-effect control and ±100 the full control effect; potency means the concentration at half of the fitted maximal effect.

SMILES | 3T3 cytotox | NPR1 antag | Luciferase inh | HEK293 tox
Cn1ncc2c(C(=O)NCCc3ccccc3F)cc(-c3ccsc3)nc21 | -10.2% | / | / | -3.1%
CCN1c2cc(C(=O)Nc3cc(C)cc(C)c3)ccc2C(=O)N2CCCCC21 (centres undefined) | ? | -4.4% | i | 28.2µM*
Fc1ccccc1-c1noc(N2CCCCC2)n1 | ? | 10µM* | 1.58µM* | ?
O=C(NCc1cccs1)C1CCCN1C(=O)c1cccc(-c2cccnc2)c1 (centres undefined) | -12.0% | / | / | -26.1%
O=C1Nc2ccccc2CN(Cc2ccccc2)C12CCNC2 (centres undefined) | 89.1µM* | / | / | ?
O=C(NCc1ccc2c(c1)OCO2)c1nc(-c2ccc(F)cc2)c2cnccn12 | -10.3% | -11.1% | i | ?
C[S+](=O)([O-])N1CCc2nc(-c3ccc(Cl)cc3)nc(-c3ccccc3)c2C1 | -17.0% | 2.3% | i | -0.5%
Cc1ccc(-c2noc([C@@H]3C[C@H](NS(=O)(=O)c4ccc5ccccc5c4)CN3C)n2)cc1 | ? | -22.3% | 20µM* | ?
CCCCc1cc(C[C@@H]2C[C@H](NC(=O)C3CC3)C2(C)C)no1 | -26.5%[138 µM] | -7.2%[70.6 µM] | ? | ?
Cc1cc(C)c(CNC(=O)c2nc(-c3cccc(F)c3)cc3c2ccn3C)c(=O)[nH]1 | -28.6%[138 µM] | 1.2%[70.6 µM] | i | ?
CCN1c2cc(C(=O)NCc3ccccc3)ccc2C(=O)N2CCCCCC21 (centres undefined) | -24.4% | -5.9% | i | 39.8µM*
CCCCn1c(=O)c(C(=O)N2CCN(C(=O)NC(C)C)CC2)nc2cccnc21 | -28.2% | / | / | -3.2%
COCCOCc1ccc(CC2CCN(C(=O)c3ccc(OC)cc3OC)CC2)cc1 | ? | / | / | 31.6µM*
COc1ccc(CCC(=O)N2CCC3(CC2)CC(CO)N(C(=O)c2ccccc2)C3)cc1 (centres undefined) | -14.2% | / | / | -0.4%
O=S(=O)(c1ccccc1)N1CCC(F)(c2nc(-c3ccncc3)no2)CC1 | ? | / | / | 31.6µM*
Cn1ccc2c(C(=O)NCc3cccnc3)nc(-c3cccc(F)c3)cc21 | ? | ? | i | 89.1µM*
O=C(NCCc1ccccn1)C1CCN(Cc2ccccc2-c2cccnc2)CC1 | -14.7% | / | / | 2.8%
O=C(c1cccc(Cl)c1)N1CCCC(C(=O)N2CCCC(c3nc4ccncc4[nH]3)C2)C1 (centres undefined) | -15.2% | / | / | -1.9%
COc1ccc(-c2ccc(C(=O)NCc3ccc(C(F)(F)F)cc3)cc2)nn1 | -16.7% | / | / | -0.7%
CCN1C(=O)Cc2cc(C(=O)NCc3c(C)cc(C)cc3C)ccc21 | ? | -13.7% | i | 39.8µM*
CC(C)Cn1c(=O)c(C(=O)N2CCN(c3ncccn3)CC2)nc2cccnc21 | ? | / | / | -9.3%
COC(=O)C1=C(C)N=C2SC=C(CC(=O)N3CCCC3)N2C1c1ccc(C)cc1C (centres undefined) | 25.1µM* | ? | i | ?
COC(=O)NC1CCN(Cc2cccc(-c3ccccc3OC)c2)CC1 | -26.7% | / | / | ?
CC(=O)N1CCN(c2nc3c(s2)CC(C(=O)Nc2ccc(F)c(Cl)c2)CC3)CC1 (centres undefined) | 20µM* | ? | i | 7.94µM*
Cc1cc(C)c(CNC(=O)c2nc(-c3cccc(N4CCOCC4)c3)cc3[nH]ccc23)c(=O)[nH]1 | ? | -0.4% | i | ?
SMILES | 3T3 cytotox | NPR1 antag | Luciferase inh | HEK293 tox
O=C(NCc1cccs1)C1CCCN(Cc2cccc(-c3cccs3)c2)C1 (centres undefined) | 39.8µM* | / | / | 44.7µM*
O=C(c1ccccc1)N1CCN(C(=O)c2nc3cccnc3n(Cc3ccccc3)c2=O)CC1 | -18.1% | / | / | 0.3%
Cc1cccc(-c2noc([C@@H]3Cc4nc[nH]c4CN3C(=O)Nc3cccc(C#N)c3)n2)c1 | 63.1µM* | -21.3%[70.6 µM] | 35.5µM* | 89.1µM*
CCC(c1ccccc1)N1Cc2cc(NS(=O)(=O)c3ccc(F)cc3)ccc2OC(C)C1=O (centres undefined) | 14.1µM* | -21.0% | i | ?
O=C(c1cccc(Cl)c1)N1CCC2(CC1)Cc1ccccc1NC2=O | ? | 21.7% | i | ?
COc1ccccc1C(=O)N1CCC(C(=O)N2CCC(N3CCOCC3=O)CC2)CC1 | -7.6% | / | / | i
COc1ccc(CC(=O)NC2CCN(c3cc(-c4ccc(Cl)cc4)[nH]n3)C2)cc1 (centres undefined) | ? | -30.5% | i | 28.2µM*
O=C(NCC1CCCCC1)C1CCCN1C(=O)c1cccc(-c2cccnc2)c1 (centres undefined) | -23.6% | / | / | -11.1%
CN(CC(=O)N1CCCn2nc(-c3cccc(C(F)(F)F)c3)cc2C1)S(=O)(=O)c1ccc2c(c1)oc(=O)n2C | ? | / | / | 31.6µM*
Cc1cccc(-c2cccc(CN3CCC(NC(=O)c4ccccc4C)CC3)c2)c1 | 31.6µM* | / | / | 39.8µM*
CC(=O)c1cccc(NC(=O)Cn2c(-c3ccc(F)cc3)nc(C)cc2=O)c1 | -25.5% | -13.6% | i | 44.7µM*
CC(C)n1cnnc1CC1CCN(S(=O)(=O)c2ccc3c(c2)CCC3)C1 (centres undefined) | -22.3% | / | / | -12.3%
Cc1ccc(C(=O)NCCn2cccc2-c2nc(-c3ccccc3)no2)cc1F | -4.3% | 1.0% | i | -6.9%
CC(=O)Nc1ccc(S(=O)(=O)N[C@H]2C[C@@H](c3nc(C)no3)N(C)C2)cc1 | 3.9%[174 µM] | -1.0%[70.6 µM] | i | -2.9%[172 µM]
O[C@@H]1C[C@@H](c2nc(-c3ccc(F)cc3)no2)N(Cc2ccncc2)C1 | ? | ? | 63.1µM* | 70.8µM*
O=C(C1CCCN1C(=O)Nc1ccccc1)N1CCC(c2nc3ccncc3[nH]2)CC1 (centres undefined) | -6.3% | / | / | i
Cc1noc(-c2ccc3c(c2)OCO3)c1C(=O)NCCC(c1ccccc1)c1ccccc1 | ? | -17.3% | i | 22.4µM*
COc1ccccc1CC(=O)N1CCCc2ncc(C(=O)Nc3ccc(OC)c(OC)c3)cc21 | -23.5% | -0.2% | i | ?
Cn1cnc(C(=O)N2CCC(Cc3ccc(COc4cccc(F)c4)cc3)CC2)c1 | ? | / | / | 15.8µM*
O=C(Nc1ccc(Cl)nc1)c1c[nH]c2cccnc12 | ? | / | / | -13.9%[172 µM]
CSc1ccc(-c2cccc(C(=O)NCCNC(=O)c3cccc(Cl)c3)c2)cc1 | -27.9% | / | / | -28.7%
COC(=O)N1CCc2nc(C(C)C)nc(-c3ccc(O)cc3)c2C1 | -25.0%[138 µM] | -0.9%[70.6 µM] | i | -3.3%[172 µM]
Cc1c(CN2C[C@@H](CN(C)CCO)[C@@H](CO)C2)[nH]c2c(Cl)cccc12 | 79.4µM* | 4.2% | i | 44.7µM*
O=C(c1ccccn1)N1CCC(Cc2ccc(COc3ccncc3)cc2)CC1 | 25.1µM* | / | / | ?
O[C@@H]1CCC2CC1[C@@H](O)CN2Cc1ccc(-c2ccccc2)cc1 (some centres undefined) | ? | / | / | 79.4µM*

High-throughput results as filed in PubChem BioAssay.
